Data taken from PubChem BioAssay AID488969 (Vanderbilt High Throughput Screening Facility, 2010).
The full ranking holds about 110,000 compounds; the median of “z-score” is about -0.1, and the highest 2% start at about 2. This is one part of a sample in which the highest values are shown more often than they occur. Calls of active or inactive are those of the source.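 Rule for the calls: active = z-score in the third read window above 3 or below -3; inactive = the rest.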

These molecules were tested against Metabotropic glutamate receptor 8 (Rattus norvegicus) (UniProt P70579) (assay: mGluR8 Gi/Go-coupled signaling modulation – cell-based, rat, thallium flux, HTS, primary screen (AID 488969)). Conditions: HEK293 rat mGluR8, GIRK (G protein-gated inwardly rectifying potassium channel) thallium flux, FluoZin2; at 10 µM; stronger effect = higher value; submaximal glutamate (EC20) added with thallium.
Metabotropic glutamate receptor 8 (Rattus norvegicus), sequence (P70579 whole entry, looked up): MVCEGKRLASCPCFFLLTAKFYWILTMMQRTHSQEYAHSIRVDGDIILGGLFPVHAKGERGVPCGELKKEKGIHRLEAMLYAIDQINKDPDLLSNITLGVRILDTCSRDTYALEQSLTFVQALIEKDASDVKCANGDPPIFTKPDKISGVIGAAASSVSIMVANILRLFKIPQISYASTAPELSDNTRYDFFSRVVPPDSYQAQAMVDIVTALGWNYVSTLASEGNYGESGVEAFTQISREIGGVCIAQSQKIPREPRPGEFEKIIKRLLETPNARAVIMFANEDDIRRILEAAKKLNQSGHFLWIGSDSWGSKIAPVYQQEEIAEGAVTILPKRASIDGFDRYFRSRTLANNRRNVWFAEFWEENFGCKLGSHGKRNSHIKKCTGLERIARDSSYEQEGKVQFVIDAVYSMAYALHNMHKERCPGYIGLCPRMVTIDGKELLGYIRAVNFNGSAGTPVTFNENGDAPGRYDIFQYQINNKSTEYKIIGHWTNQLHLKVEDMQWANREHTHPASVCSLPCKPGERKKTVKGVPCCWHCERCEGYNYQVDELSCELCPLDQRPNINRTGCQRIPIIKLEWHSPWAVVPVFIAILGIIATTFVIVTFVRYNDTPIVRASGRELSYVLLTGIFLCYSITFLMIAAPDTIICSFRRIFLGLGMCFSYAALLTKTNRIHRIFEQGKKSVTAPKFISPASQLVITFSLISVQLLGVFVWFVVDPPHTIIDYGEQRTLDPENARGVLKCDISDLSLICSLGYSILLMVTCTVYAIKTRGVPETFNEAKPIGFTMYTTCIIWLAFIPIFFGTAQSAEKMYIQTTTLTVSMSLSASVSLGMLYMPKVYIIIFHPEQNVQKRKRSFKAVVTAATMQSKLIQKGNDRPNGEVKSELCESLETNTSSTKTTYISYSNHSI
For `COc1cc(C(C)=O)ccc1COc1ccc(C(=O)OCC(=O)NC(C)(C)C)cc1OC`, the z-score was -0.573. Molecule `Cc1ccnc(NC(=O)c2cccs2)c1` has a z-score of -0.306. With `CN1C2C=C3C(C#N)=C(N)C(C#N)(C#N)[C@@H](c4ccsc4)[C@@H]3C1CC2` (some centres undefined) the z-score was 4.01 (active). `CCOc1ccc(NC(=O)c2cc3cc4ccc(OC)cc4nc3o2)cc1` was tested, and the z-score was 0.334. `COC(=O)C1=C(C)NC(=O)/C1=C\c1ccco1` was tested, and the z-score was 8.73 (active). For `Cc1noc(C)c1S(=O)(=O)N1CCC(C(=O)N(C)Cc2ccccc2)CC1`, the z-score was -0.182. Work on `CC1CCC(NC(=O)CC2Oc3ccccc3NC2=O)CC1` (centres undefined) yielded a z-score of -0.471. `O=C1COc2ccc(C(=O)c3ccccc3C(=O)NCc3ccco3)cc2N1` showed a z-score of 0.0372. Molecule `COCC(C)n1c(SCC(=O)NC(=O)Nc2ccc3c(c2)OCCO3)nc2ccccc2c1=O` (centres undefined) has a z-score of -1.25. In the case of `OC(COCc1ccccc1)CN1CCN(c2ccccc2)CC1` (centres undefined), the z-score is reported as 0.802. With `S=C(NN=C1C2CC3CC(C2)CC1C3)Nc1ccccc1` the z-score was 11.7 (active). `COc1ccc(NS(=O)(=O)c2ccc(Br)s2)cc1OC` was tested, and the z-score was 2.11. Work on `CN(C)CC(O)COc1cccc(OCC(O)CN(C)C)c1` (centres undefined) yielded a z-score of -0.132. Molecule `CCOC(=O)/C(N=Nc1c(Br)cc(Br)cc1Br)=C(\C)O` has a z-score of 0.239. With `CC1=CC(C)(C)N(C(=O)CN2C(=O)c3ccccc3C2=O)c2ccc(C)cc21` the z-score was 0.455. `COc1ccc(C(=O)N2CCCc3ccccc32)cc1` was tested, and the z-score was -0.672. With `Cc1ccc(C)c(Cn2nnc3c(=O)[nH]c(C4CCCN(C(=O)C5CCCCC5)C4)nc32)c1` (centres undefined) the z-score was -0.651. Molecule `CN1CCN(c2ccccc2NC(=O)COc2ccccc2)CC1` has a z-score of -0.109. Work on `CCn1c(=S)[nH]c2ccccc21` yielded a z-score of 0.63. In the case of `CCOC(=O)C1=C(C)N=C2SC(C)C(=O)N2C1c1ccc(OCC)c(OCC)c1` (centres undefined), the z-score is reported as 0.125. `Cc1ccc(Nc2n[nH]c(C)c2[N+](=O)[O-])cc1` showed a z-score of -0.101. `CN(C)c1ccnc2sc3c(NCC(O)CO)ncnc3c12` (centres undefined) showed a z-score of -0.106. With `N=c1c2c3c(sc2ncn1Cc1ccccc1)CCCC3` the z-score was 0.187. In the case of `CCOC(=O)c1cc2c(nc1N)CC(C)(C)OC2`, the z-score is reported as -0.353. In the case of `Cc1ccccc1Nc1nc2nonc2nc1N1CCOCC1`, the z-score is reported as 6.03 (active). For `CC(C)N(C(=O)Nc1ccc2nccnc2c1)C(C)C`, the z-score was -0.935. `COP(=O)(OC)c1nc(-c2cccc3ccccc23)oc1NCc1ccccc1` showed a z-score of -0.666. In the case of `CCCOc1cccc(C(=O)NC(=S)Nc2cccc(C(F)(F)F)c2)c1`, the z-score is reported as 3.57 (active). `Cc1nc2oc3c(NCc4ccccc4)ncnc3c2c2c1COC(C)(C)C2` showed a z-score of -0.383. Work on `CCCCn1c(SCC(=O)OCC)nc2c1c(=O)[nH]c(=O)n2C` yielded a z-score of -0.555. `OCCCN=c1cc(-c2ccccc2)oc2ccc(Cl)cc12` was tested, and the z-score was 3.32 (active). In the case of `O=C(c1ccccc1)N1CCCc2ccccc21`, the z-score is reported as 3.33 (active). Work on `Cc1cccc(-n2c(-c3csc4ccccc34)n[nH]c2=S)c1` yielded a z-score of 2.62. `COc1cc(NC(=S)Nc2cccnc2)cc(OC)c1OC` was tested, and the z-score was -0.192. In the case of `Cc1nnc2c3ccccc3c(-c3cccc4ccccc34)nn12`, the z-score is reported as -1.04. In the case of `S=C(Nc1ccccc1)Nc1nc2ccccc2n1CCOc1ccc(Cl)cc1`, the z-score is reported as 1.72. With `Cc1ccc(N2C(=O)CCSC23C(=O)Nc2ccccc23)cc1` (centres undefined) the z-score was -0.0429. For `O=[N+]([O-])c1ccc(N2CCCCC2)cc1NCCOc1ccccc1`, the z-score was 0.0562. With `CN(Cc1cccs1)C(=O)CCc1ccc(S(=O)(=O)N2CCOCC2)cc1` the z-score was 0.00198. For `COc1ccc(C(=O)NCC(=O)NCC2COc3ccccc3O2)cc1` (centres undefined), the z-score was 1. `COc1cccc(OCC(=O)N(Cc2nc(-c3ccc(Cl)cc3)no2)C(C)C)c1` was tested, and the z-score was 0.0492. `CCOC(=O)c1ccccc1NC1c2ccccc2C(=O)N1C1CCN(C(=O)OCC)CC1` (centres undefined) showed a z-score of -0.69. `C=CCNC(=S)Nc1sc2c(c1C(=O)OCC)CC(C(C)C)OC2` (centres undefined) was tested, and the z-score was 8.63 (active). `CCN(CC)CCn1c(=S)[nH]c2ccc(Cl)cc2c1=O` gave a z-score of 1.01. In the case of `O=C(NC(C(=O)O)c1ccccc1)c1ccc(S(=O)(=O)N2CCOCC2)cc1` (centres undefined), the z-score is reported as -0.0595. Molecule `c1ccc(COc2ccc(OCCCNC3CCCC3)cc2)cc1` has a z-score of 2.46. In the case of `CCOc1ccccc1C(=O)N(Cc1ccco1)C1CCS(=O)(=O)C1` (centres undefined), the z-score is reported as 0.0514. With `CCNC(=O)CN(CCc1ccccc1)S(=O)(=O)c1ccc(OC)cc1` the z-score was -0.329. For `CCc1ccc(CNc2ccc(N3CCN(C(C)=O)CC3)cc2)cc1`, the z-score was 0.968. Molecule `O=C(Nc1ccc(F)cc1)c1ccccc1` has a z-score of -0.000317. `COc1cc(/C=C(\C#N)c2nc(-c3cc4ccccc4oc3=O)cs2)ccc1O` showed a z-score of -2.33. Work on `C/C(=N\NC(=O)c1ccccc1C)c1cccc([N+](=O)[O-])c1` yielded a z-score of -0.192. Work on `Cc1c(C(=O)O)[nH]c2c1C(=O)CC(c1ccccc1)C2` (centres undefined) yielded a z-score of -0.21. `Cc1cc2ccccc2c(=O)n1CC(=O)NCC1COc2ccccc2O1` (centres undefined) gave a z-score of 0.0188.
